# Screens as filed in PubChem.
# RE007 growth inh – less growth of the S. pombe RE007 Vpr strain; S. pombe RE007 Vpr strain, BacTiter-Glo ATP luminescence, 24 h; Potency, µM (series often up to 92.2 µM), without a hit: at the top dose activity change, negative = less growth, hits mostly inhibitors; actives 0.21% (n = 360,000); AID 651644; active means well fitted falling curve with a large enough effect; inconclusive means small, poorly fitted or top-dose-only effect; inactive means no such curve, though single readings can be large or run the other way; further: potency means the concentration at half of the fitted maximal effect; on the % scale 0 is the no-effect control and ±100 the full control effect; nearly all actives have a fitted effect of over 50% in size
#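 Fission yeast RE007 carrying one integrated HIV-1 vpr copy, seeded at OD 0.01 in PMG+AL medium with 23 nL pinned compound. Grown 24 h at 30 degrees; viability read by BacTiter-Glo luminescence after 5 min.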
# Tb PYK inh – inhibitors of Trypanosoma brucei pyruvate kinase | Potency, µM (highest dose often 76.8 µM), inactives show top-dose activity, negative = inhibition, actives largely listed as inhibitors | TbPYK enzyme, Kinase-Glo Plus ATP luminescence, 45 min | Q57TT1 | actives 0.12% (n = 410,000); further: potency means the concentration at half of the fitted maximal effect; on the % scale 0 is the no-effect control and ±100 the full control effect; nearly all actives have a fitted effect of over 50% in size
#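 Screened from lowest to highest concentration, compounds were pinned into TbPYK/substrate mixtures, and ADP (130 uM final) was added. Plates sat at room temperature for 45 min prior to Kinase-Glo Plus detection by luminescence.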
# Shiga toxin inh – Shiga toxin inhibition. Vero cells, Shiga toxin protein synthesis inhibition reporter. inhibition, % at 38.7 µM. actives 9.2% (n = 290,000); in the data active means inhibition mostly above about 28%, no sharp cut-off; inactive means mostly below about 43%; further: 0% is about no effect
# Giardia FBPA inh – inhibitors of Giardia lamblia fructose-1,6-bisphosphate aldolase; purified Giardia FBPA; Potency, µM (titrated, usually from 59.6 µM), without a hit: at the highest dose activity, negative = inhibition, actives largely listed as inhibitors; actives 0.71% (n = 290,000); further: potency means the concentration at half of the fitted maximal effect; on the % scale 0 is the no-effect control and ±100 the full control effect; nearly all actives have a fitted effect of over 55% in size
#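 Giardia FBPA (40 nM reagent) was preincubated 10 min at RT with compound (up to 57.5 uM final), then substrate plus GAPDH/TPI/NAD/arsenate coupling system with diaphorase/resazurin was added; resorufin fluorescence (525/598 nm) was read after 20 min.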
# CHX counter – counter-screen hit for Shiga toxin inhibitors, cycloheximide; max response, %; AID 2314; cell reporter, cycloheximide protein synthesis inhibition counterscreen; actives 12% (n = 300,000); in the data active means max response mostly above about 13%, no sharp cut-off; inactive means mostly below about 14%; further: read at 38.3 µM for the half of the compounds with a filed dose; 0% is about no effect
# LmPK inhibitor – inhibitors of Leishmania mexicana pyruvate kinase | AID 1721 | actives 0.37% (n = 290,000) | purified LmPK, Kinase-Glo ATP luminescence, 1 h | Q27686 | Potency, µM (titrated, usually from 57.5 µM), without a hit: at the highest dose activity change, negative = inhibition, most hits filed as inhibitors; further: potency means the concentration at half of the fitted maximal effect; on the % scale 0 is the no-effect control and ±100 the full control effect
# Target sequence (Q27686 whole entry, looked up): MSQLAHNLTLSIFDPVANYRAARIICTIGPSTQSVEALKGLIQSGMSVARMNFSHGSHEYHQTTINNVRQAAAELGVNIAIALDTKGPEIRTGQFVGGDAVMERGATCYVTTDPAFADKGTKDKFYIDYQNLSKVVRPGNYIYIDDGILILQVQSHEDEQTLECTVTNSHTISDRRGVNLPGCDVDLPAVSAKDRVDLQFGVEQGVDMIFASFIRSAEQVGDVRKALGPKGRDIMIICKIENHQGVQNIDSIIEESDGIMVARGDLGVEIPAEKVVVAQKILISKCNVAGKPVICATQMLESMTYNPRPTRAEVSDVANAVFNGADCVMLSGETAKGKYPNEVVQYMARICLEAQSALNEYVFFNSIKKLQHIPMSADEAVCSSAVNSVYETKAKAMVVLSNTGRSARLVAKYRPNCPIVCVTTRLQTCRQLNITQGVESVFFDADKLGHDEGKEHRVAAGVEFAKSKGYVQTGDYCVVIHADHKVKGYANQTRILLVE
#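 0.1 nM LmPK, 0.5 mM PEP, 0.1 mM ADP; 50 mM imidazole pH 7.2, 7 mM MgCl2, 50 mM KCl; 1 h RT. Kinase-Glo luminescence readout, normalized to no-enzyme (full inhibition) and uninhibited wells.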
# * marks the source's active call; other numbers are inactive results; ? = inconclusive; . = no result given; + = active, no number; ! = not active in a repeat; [ ] = dose if it differs, or a comment. Shown is part of a subset that was picked to be rich in hits. Unless noted, the call rests on the fitted dose curve; in most records, active means well fitted curve in the direction sought with a large enough effect; inconclusive means small, poorly fitted or top-dose-only effect, or another doubt; inactive means no such curve, though single readings can be large; an effect the other way counts as inactive or inconclusive.
SMILES,RE007 growth inh,Tb PYK inh,Shiga toxin inh,Giardia FBPA inh,CHX counter,LmPK inhibitor
COc1ccc(/C=N/NC(=O)c2ccncc2)c(OC)c1,-3.1%,4.9%,19.6,-1.9%,4.7,-7.9%
CC(C)CCn1cnc2c(oc3nc4c(cc32)CCCC4)c1=O,-17.9%,0.2%,14.0,1.7%,24.2*,-27.3%
CCCn1c(=O)c2ccccc2n2c(SCCOc3ccc(Cl)cc3)nnc12,8.5%,-2.9%,69.8*,0.5%,13.4,0.1%
CN(CCc1ccccc1)Cc1ccccc1[N+](=O)[O-],-21.1%,6.9%,41.8,-10.2%,17.2*,-2.6%
C/C(=N\NC(=O)c1ccc(-c2ccccc2)cc1)c1ccco1,0.3%,-4.6%,41.9,-0.6%,16.3,-1.6%
CCCCC#Cc1ccc2c(c1)COc1c3ccccc3nn1-2,5.3%,1.5%,55.5*,0.4%,36.8*,-18.1%
CCOC(=S)SCC(=O)Nc1ncc(C)s1,10.6%,-4.0%,68.2*,?,39.4*,2.2%
CCOc1ccc(NC(=O)[C@H]2O[C@@H]3OC(C)(C)O[C@@H]3[C@H]3OC(C)(C)O[C@H]32)cc1,.,1.9%,.,.,.,.
COC(CNC(=S)Nc1ccc([N+](=O)[O-])cc1)OC,-2.4%,-9.9%,+,0.0%,14.1*,1.4%
COC(=O)C1(C)NC(=O)c2ccccc2N1 (stereo not drawn),2.2%,-12.4%,1.1,-0.3%,15.5*,-1.2%
CN(C)CCN(C(=O)c1ccc(S(=O)(=O)N(C)C)cc1)c1nc2cc3c(cc2s1)OCCO3,?,-5.5%,41.4,5.6%,22.3*,5.2%[11.5 µM]
Oc1ccc(/C=N\Nc2nncc(-c3ccccc3)n2)cc1,-8.8%,5.4%,50.6*,2.8%,23.1*,-1.5%
Cc1ccc(-n2nc(CO)c(C(=O)NCCCc3ccccc3)n2)cc1C,.,-3.3%,.,.,.,.
Cc1cccc2c1NC(=O)C21N2CCCC2C(C(=O)c2ccc3ccccc3c2)C12C(=O)Nc1ccccc12 (stereo not drawn),-10.2%,5.6%,20.1,-24.0%,16.4*,-1.9%
C[c-]1[c-](C)[c-](C)[c-](C)[c-]1C.[Fe].c1cc2nccc(N3CCCC3)[c-]2c1 (stereo not drawn),-15.7%,-16.2%,6.7,?,-1.3,31.6µM*!
Cc1cc(C)c(NC(=O)C(C)n2nc(C)c3sc4ccccc4c3c2=O)c(C)c1 (stereo not drawn),.,0.9%,.,.,.,.
Cc1ccc(OCC(=O)NC2CCCCCC2)cc1C,0.8%,0.4%,41.8,0.8%,25.3*,8.0%
COc1ccc(CCNC(=O)CCn2c(=O)c3ccccc3n(Cc3cc(C)ccc3C)c2=O)cc1OC,.,0.8%,.,.,.,.
O=C(COc1ccc(Cl)cc1Cl)Nc1c(-c2cccs2)nc2ccccn12,-9.8%,-5.0%,29.6,0.2%,12.7*,3.8%
Cc1ccc(C)c(OCCCN2CCNCC2)c1,-14.5%,13.9%,-3.4,?,-4.2,0.2%
O=C(Nc1ccc(NC(=O)c2cccs2)cc1)c1cccnc1,3.5%,2.5%,-2.4,4.5%,2.3,2.3%
CCOc1ccc(Nc2oc(-c3ccc(COc4ccccc4C)o3)nc2C#N)cc1,.,4.8%,.,.,.,.
CCS(=O)(=O)c1ccc(O)c(NC(=O)NC2CCCCC2)c1,1.3%,2.6%,13.4,4.5%,12.3*,-0.9%
CCC(C(=O)NCCc1cc(OC)ccc1OC)n1nc(C)c2sc3ccccc3c2c1=O (stereo not drawn),.,1.0%,.,.,.,.
CCOc1ccc(-c2nnc(NC(=O)C3CCCC3)o2)cc1,22.9%,-3.4%,42.3*,12.7%,34.8*,8.1%
Cc1cccc(Oc2coc3cc(O)ccc3c2=O)c1,16.4%,5.2%,48.9*,13.8%,31.2*,2.0%
CC(C)C[C@@H](CC(=O)N[C@H](CC(=O)N[C@@H]1CCCC[C@H]1C(=O)N[C@H](CC(=O)N[C@@H](CCC(=O)O)CC(=O)O)CC(C)C)C(C)C)NC(=O)[C@@H]1CNCC[C@H]1N,.,.,.,-19.3%,.,.
Cc1ccc2c(c1)-c1c(cnc3cc(-c4ccc(F)cc4)nn13)CO2,.,-1.8%,.,.,.,.
CCOC(=O)C1(Cc2cccc(OC)c2)CCCN(C(=O)c2ccc(OC)o2)C1 (stereo not drawn),-10.7%,-0.7%,113.3*,.,40.5*,-4.6%
CC(=O)Nc1cccc2ccc(O)cc12,5.2%,3.0%,.,.,.,.
